Laboratory results taken from PubChem BioAssay (NCI).
Compounds without any hit were thinned out: in the full panel of roughly 83,000, 20% have a hit.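 Compound tested at a single concentration for 48 hours in 96-well plates; a percent growth value below 10 was scored as active.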 A number with no mark means an inactive call. Active and inactive are the calls of the source.

What was measured:
Test in all cases: NCI-60 one-dose screen, 48 h (100 = growth as untreated, 0 = no growth, -100 = all killed)
Details in all cases: 10 µM unless noted
[1] = test system: NCI-H23 lung
[2] = test system: NCI-H322M lung
[3] = test system: HOP-62 NSCLC
[4] = test system: NCI-H460 lung
[5] = test system: HOP-92 NSCLC
[6] = test system: NCI-H522 lung
[7] = test system: A549/ATCC NSCLC
[8] = test system: 786-0 renal
[9] = test system: COLO 205 colon
[10] = test system: DU-145 prostate
[11] = test system: K-562 leukemia
[12] = test system: MALME-3M melanoma
[13] = test system: MDA-MB-231 breast
[14] = test system: RXF 393 renal
[15] = test system: SF-268 CNS
[16] = test system: SF-295 CNS
[17] = test system: SF-539 CNS
[18] = test system: UACC-257 melanoma
[19] = test system: M14 melanoma
[20] = test system: HCT-15 colon

Structure (SMILES) | growth [1] | growth [2] | growth [3] | growth [4] | growth [5] | growth [6] | growth [7] | growth [8] | growth [9] | growth [10] | growth [11] | growth [12] | growth [13] | growth [14] | growth [15] | growth [16] | growth [17] | growth [18] | growth [19] | growth [20]
CCOC(=O)c1c2c(c(C)n1Cc1ccc(OC)cc1)-c1oncc1CC2 | 87.7% | 78.5% | 62% | 99.1% | 60.6% | 99.3% | 84.8% | 79.6% | 137% | 96% | 92% | 125% | 115% | 88.1% | 81.5% | 91.3% | 79.5% | 106% | 121% | 91.3%
COc1cccc(C2=NN3C(C2)c2ccccc2OC3c2ccc(/C=C3\SC(=O)NC3=O)cc2)c1 (stereo not given) | 92.3% | 97.8% | 110% | 101% | 106% | 87.8% | 103% | 95.6% | 119% | 106% | 105% | 105% | 95.4% | 105% | 94.6% | 94.3% | 102% | 106% | 104% | 95.2%
COc1ccc(Cn2c(Br)c3c(c2-c2cc(OC)c(OC)c(OC)c2)CCc2sc(NC(C)=O)nc2-3)cc1 | 66.1% | 63% | 60.3% | 31.2% | 65.5% | 13.4% | 52.8% | 54.1% | 20.8% | 66.7% | 15.4% | -6.05% (active) | 62.6% | 32.3% | 37.1% | 3.53% (active) | 23.1% | 48% | 47.9% | 51.9%
O=c1oc2ccc(I)cc2c(=O)n1-c1ccc(I)cc1F | 4.94% (active) | 7.17% (active) | -8.24% (active) | 0.977% (active) | -10.4% (active) | -16.1% (active) | 6.24% (active) | 2.44% (active) | 44.5% | 15.8% | 5.58% (active) | -27.7% (active) | -9.68% (active) | -3.51% (active) | 8.4% (active) | -56.6% (active) | 2.15% (active) | -20.3% (active) | -2.96% (active) | 2% (active)
O=C(Nc1ccc(N2CCNCC2)cc1)c1[nH]ncc1Nc1ncnc2sc3c(c12)CCC3 | -68.6% (active) | -33.2% (active) | -76.2% (active) | -81.8% (active) | -56.7% (active) | -50.3% (active) | -71.4% (active) | -81.4% (active) | -77.2% (active) | -92.4% (active) | -62.7% (active) | -75.9% (active) | -84.9% (active) | -90.8% (active) | -72.3% (active) | -77.2% (active) | -98.8% (active) | 26% | -91.1% (active) | -85.7% (active)
COC(=O)c1cc2c(n1Cc1ccccc1)-c1oncc1CCC2 | 81.5% | 114% | 72.9% | 94.7% | 75.3% | 39.1% | 49.3% | 92.3% | 55% | 102% | 17.8% | 49.5% | 64.2% | 73.7% | 86.8% | 74.7% | 69.1% | 76.2% | 57.5% | 40.9%
CCCCCCC(O)(c1ccc(F)cc1)C(CN1CCOCC1)c1ccccc1 (stereo not given) | 25.4% | 74.7% | 56.9% | 16.1% | -16.1% (active) | 26.9% | 23.9% | 44.9% | -21.7% (active) | 51.7% | 12.9% | 24.5% | 26.2% | 20.6% | 47.4% | -21.5% (active) | 79.1% | 57.2% | 35.5% | 28.1%
CCN1C(=O)N(CC)C2C1NC(=S)N2/N=C/C=C/c1ccccc1OC (stereo not given) | 24.3% | 43.9% | 44.4% | 5.86% (active) | 18.4% | 4.46% (active) | 22.5% | 20.2% | -46.2% (active) | 9.85% (active) | 9.29% (active) | 55.1% | 13.3% | 35.3% | 26.7% | 11.1% | -8.21% (active) | 71.9% | 7.43% (active) | 9.07% (active)
CCn1c(Cc2ccccc2Nc2c(Cl)cccc2Cl)nnc1SCC(=O)NN1C(=O)/C(=C/c2cccc(OC)c2OC)SC1=S | 98.4% | 99% | 98.6% | 103% | 96.9% | 86.8% | 96.3% | 104% | 112% | 105% | 89.7% | 97.1% | 102% | 112% | 96.1% | 95% | 101% | 101% | 103% | 99.8%
CCCCC1COc2cccc3c2N1C=C/C3=C\C(=O)N(C)c1ccccc1 (stereo not given) | 26.6% | 89.2% | 78.2% | 64% | 48.4% | 55.6% | 71.6% | 79.3% | 72.9% | 82.9% | 26.2% | 59.9% | 62.9% | 89.6% | 70.4% | 52.2% | 84% | 53% | 65.1% | 86.3%
CC1CCCCN1CCCNC(=O)c1ccc2c(c1)sc1nc(-c3ccc(F)cc3)cn12 (stereo not given) | 92.1% | 107% | 90.9% | 102% | 83.1% | 102% | 108% | 78.8% | 98% | 105% | 77% | 98.3% | 75.2% | 91.7% | 92.8% | 109% | 98.6% | 124% | 97.1% | 104%
O=C(CN1C=NC2C(N3CCOCC3)=NC=NC21)c1cccc2ccccc12 (stereo not given) | 103% | 98.8% | 99.2% | 103% | 90.2% | 90.2% | 90.1% | 101% | 119% | 105% | 107% | 114% | 88.1% | 100% | 84.7% | 102% | 98.9% | 101% | 105% | 95.8%
O=C(CN1C=NC2C(N3CCOCC3)=NC=NC21)c1ccc(Br)cc1 (stereo not given) | 99.2% | 97.2% | 103% | 99.9% | 106% | 87.2% | 103% | 103% | 112% | 107% | 106% | 104% | 105% | 103% | 98.9% | 97.9% | 100% | 105% | 107% | 101%
O=C(Nc1ccc(I)cc1F)c1cc(F)ccc1O | -2.66% (active) | 4.87% (active) | -16.6% (active) | 1.95% (active) | -9.55% (active) | -15.8% (active) | 6.45% (active) | -0.577% (active) | 25.1% | 15.1% | 6.93% (active) | -31.4% (active) | -23.7% (active) | -2.46% (active) | 8.56% (active) | -68.5% (active) | 1.28% (active) | -17.3% (active) | -14.5% (active) | 0.237% (active)
COc1cc(/C=C/C(=O)c2c(C)nc3ccccc3c2/C=C/c2ccccc2)cc(OC)c1OC | 10.9% | 21% | 22.2% | -33.3% (active) | 14.6% | -21% (active) | 8.71% (active) | 18.2% | 4.78% (active) | -0.597% (active) | 6.02% (active) | 36.3% | -0.432% (active) | -17.2% (active) | 25.9% | 29.8% | 1.35% (active) | 42.1% | -6.24% (active) | -6.23% (active)
COc1cc(/C=C2\CCC/C(=C\c3cc(CN4CCCCC4)c(O)c(OC)c3)C2=O)cc(CN2CCCCC2)c1O | 74.6% | 85.9% | 88.1% | 72.7% | 47% | 87% | 89.7% | 72.4% | 88.4% | 83.1% | 38.8% | 90.3% | 69.3% | 61.7% | 73.5% | 96.8% | 73% | 95.4% | 99% | 52.3%
